# Bioassay records from PubChem BioAssay.
# FMDV antiviral – High Throughput Screening for Foot and Mouth Disease Virus Antivirals | FMDV antiviral cell-based qHTS | Potency, µM (titrated, usually from 57.9 µM), for inactives: at the highest dose activity change, negative = inhibition, hits mostly inhibitors | hit rate 1.2% among 410,000 | AID 1159524, 2015; calls by dose curve; tested in HEK293T cells; note: read-out not given here; potency is the fitted concentration of half-maximal effect; nearly all actives have a fitted effect of over 45% in size
# Giardia FBPA inh – qHTS Assay for Inhibitors of Fructose-1,6-bisphosphate Aldolase from Giardia Lamblia; purified Giardia FBPA; Potency, µM (highest dose often 59.6 µM), for inactives: at the highest dose activity, negative = inhibition, usual class: inhibitors; hit rate 0.71% among 290,000; AID 2451, 2010; note: potency is the fitted concentration of half-maximal effect; nearly all actives have a fitted effect of over 55% in size
# Target sequence (A8B2U2 whole entry, looked up): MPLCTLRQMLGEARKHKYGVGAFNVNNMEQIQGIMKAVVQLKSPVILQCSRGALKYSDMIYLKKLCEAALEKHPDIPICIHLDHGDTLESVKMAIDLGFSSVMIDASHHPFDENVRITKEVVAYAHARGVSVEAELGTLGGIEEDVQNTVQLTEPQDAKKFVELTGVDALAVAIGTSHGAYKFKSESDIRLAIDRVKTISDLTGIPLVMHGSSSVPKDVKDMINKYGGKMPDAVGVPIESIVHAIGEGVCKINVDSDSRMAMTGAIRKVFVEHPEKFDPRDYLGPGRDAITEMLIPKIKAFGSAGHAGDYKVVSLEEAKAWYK
#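 40 nM FBPA preincubated 10 min at RT with compound (up to 57.5 uM final), then substrate plus GAPDH/TPI/NAD/arsenate coupling and diaphorase/resazurin added. Fluorescence read after 20 min at RT, 525/598 nm.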
# HCV inh – qHTS Assay for Inhibitors of Hepatitis C Virus (HCV). Huh7.5.1 HCVcc-Cre infection, luciferase reporter, 44 h. Potency, µM (highest dose often 41.8 µM), inactives show top-dose activity change, negative = inhibition, most hits filed as inhibitors. hit rate 3.4% among 340,000; note: potency is the fitted concentration of half-maximal effect
#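 Cells (1,000/well) were plated 4 h before compound, then infected with HCVcc-Cre virus (~0.5 moi). After 44 h further culture, infection was read as luciferase luminescence following a 15 min substrate incubation at room temperature.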
# Marburg entry inh – qHTS for inhibitors of binding or entry into cells for Marburg Virus | Marburg virus pseudotyped entry inhibition, cell reporter | hit rate 1.8% among 300,000 | Potency, µM (series often up to 37.8 µM), inactives show at the highest dose activity change, negative = inhibition, actives largely listed as inhibitors; calls by dose curve; tested in HEK293 cells; note: potency is the fitted concentration of half-maximal effect
# HCMV antiviral – qHTS Assay for inhibitors of the human cytomegalovirus (HCMV). HFF cells, HCMV-luciferase reporter, 72 h; hits give low values. activity change, negative = inhibition, % at 57.5 µM. hit rate 4.5% among 410,000. AID 1259415, 2018; in the data active = activity change below about -60%; inconclusive = no clear call, values can overlap the other calls; inactive = above about -39%
#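 Cell-based, HFFs, 1000 cells/well, 16 h 37C; cpds in DMSO + HCMV-luc, MOI 1 PFU/cell; 72 h 37C; OneGlo luminescence after 5 min RT; norm. to buffer vs Salinomycin 10uM.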
# LASV entry inh – qHTS for Inhibitors of binding or entry into cells for Lassa Virus; AID 540256, 2011; hit rate 1.2% among 300,000; Potency, µM (titrated, usually from 37.9 µM), inactives show top-dose activity change, negative = inhibition, usual class: inhibitors; Lassa virus pseudotype entry inhibition, cell reporter; calls by dose curve; tested in HEK293 cells; note: potency is the fitted concentration of half-maximal effect; nearly all actives have a fitted effect of over 50% in size
# * = called active by the depositor; ? = inconclusive; nt = not tested or not shown; ! = not active in a repeat; [ ] = another dose, or the depositor's remark. Sampled rows, rich in hits. Any-hit rate of the full collection: about 8.3%. Unless noted, calls come from the whole dose curve; as a rule, active = well fitted curve in the direction sought with a large enough effect; inconclusive = small, poorly fitted or top-dose-only effect, or another doubt; inactive = no such curve, though single readings can be large; an effect the other way counts as inactive or inconclusive. % is set by controls: 0 for no effect and ±100 for the full control effect.
SMILES,FMDV antiviral,Giardia FBPA inh,HCV inh,Marburg entry inh,HCMV antiviral,LASV entry inh
COc1ccc(-c2cc(=O)c3c(O)c(OC)c(OC)c(OC)c3o2)cc1OC,4%,-6%,nt,nt,nt,nt
Cc1ccc(C)n1-n1cnc2scc(-c3cccs3)c2c1=O,-6%,1%,-26%,?,-1,-18%
CS(=O)(=O)N(Cc1ccccc1)c1ccccc1C(=O)Nc1ccccc1C(=O)NCc1ccco1,-23%,-5%,-15%,4.1µM*,-3,-2%
CCC1(C2CCN(C(=O)c3ccccc3C(C)=O)CC2)NC(=O)N(CCc2scnc2C)C1=O (centres undefined),-9%,nt,nt,nt,nt,nt
Cn1cnc(S(=O)(=O)N2CCC[C@@H]2c2noc3ccccc23)c1,nt,nt,nt,nt,-5,nt
Cc1cccc2c(Nc3ccc4c(c3)OCO4)nc(CN3CCC(N4CCCCC4)CC3)nc12,-12%,nt,nt,nt,nt,nt
CCC(=O)Nc1ccc(C=C(C(C)=O)C(C)=O)cc1,20µM*,3%,14%,nt,80,nt
CCCOc1c(Cl)cc(C(=O)Nc2ccc3c(c2)OCO3)cc1OCC,?,0%,13µM*,?,-17,?
O=C(NCc1ccco1)c1cc2sccc2n1Cc1ccccc1,2%,-12%,?,11%,-11,-23%[14.3 µM]
C=Cn1cc[n+](CC(=O)c2ccc(-c3ccccc3)cc2)c1,-22%,-7%,?,12%[46.1 µM],-63*,-24%[46.1 µM]
Cn1c(CSc2nc3ccccc3n2C)nc2ccccc21,16%,nt,9%,?,-17,11%
COc1cccc(Cn2c(=O)cnc3cnc(OCc4ccccc4)nc32)c1,-18%,5%,nt,nt,nt,nt
Cc1cccc(N(C(=O)c2nsc(Cl)c2Cl)C(C(=O)NC2CCCC2)c2ccc(O)cc2)c1C (centres undefined),-6%,-3%,?,?,?,7.3µM*
CC[C@]12c3[nH]c4ccc(Cl)cc4c3CCN1C(=O)[C@@H](CC(=O)NCCC1=CCCCC1)C[C@@H]2C(=O)N1CCN(C(=O)c2ccco2)CC1,?,nt,32µM*,-7%,?,nt
C/C(CC(=O)Nc1ccc(Cl)c(C(F)(F)F)c1)=N\NC(=O)c1ccccc1O,?,0%,-2%,18µM*,-80*,?
COc1ccc(-c2cn(Cc3ccc(C(=O)c4ccccc4)cc3)nn2)cc1,10%,-2%,-12%[8.37 µM],nt,-82*,nt
CCOC(=O)c1ccc(N2C(=O)c3[nH]nc(-c4ccc(C)cc4)c3C2c2cccc(F)c2)cc1 (centres undefined),?,nt,nt,?,-99*,?
CC1CCc2c(sc3ncnc(NCc4cccnc4)c23)C1 (centres undefined),-5%,-1%,25µM*,-1%,?,-3%
CCOc1ccc(C(=O)Nc2nc3ccccc3[nH]2)cc1OCC,?,-28%,?,11µM*,-63*,nt
Nc1[nH]c(C(=O)c2ccc(Br)cc2)c(-c2ccc(Cl)cc2[N+](=O)[O-])c1C(=O)NCCc1c[nH]c2ccccc12,nt,nt,nt,nt,9,nt
O=C1CCCc2nc(N3CCN(C(c4ccccc4)c4ccccc4)CC3)ncc21,22µM*,-3%,-22%,?,11,?
COc1cccc(-c2nc(CS(=O)(=O)CC(=O)NCc3ccccc3)c(C)o2)c1,-22%,7%,?,1%,-12,-1%
CC(C)Oc1ccc(C(=O)NC2=NCCS2)cc1,-24%,?,21%,8.9µM*,61,?
Cc1c(C(=O)N/N=C/c2ccc(Cl)cc2)[nH]c2ccc(Cl)cc12,59%,0%,?,nt,-89*,nt
COc1ccccc1CCNC(=O)c1ccc(OC)c(OC2CCN(C(C)C)CC2)c1,-2%,nt,-2%,29%,-62*,17%
SMILES,FMDV antiviral,Giardia FBPA inh,HCV inh,Marburg entry inh,HCMV antiviral,LASV entry inh
Cc1cccc(OCC(=O)Nc2nc3c(s2)CC(C(C)(C)C)CC3)c1C (centres undefined),0%,nt,nt,10%[46.1 µM],8,5%[46.1 µM]
COc1ccc(NC(=O)c2ccc(-c3ccc([N+](=O)[O-])cc3)o2)cc1,-15%,-23%,-15%,?,-61*,17%[46.1 µM]
CN1C(=O)C2(NCCc3c2[nH]c2ccccc32)c2ccccc21 (centres undefined),-10%,19%,4%,10%,-5,-3%
CN1CCN(c2ccccc2NC(=O)c2ccc(OCc3ccccc3)cc2)CC1,-2%,1%,11µM*,-19%[46.1 µM],13,?
COc1ccc(C2c3ccc4ccccc4c3Oc3ncn(CCO)c(=N)c32)cc1OC (centres undefined),-13%,-8%,10µM*,7%,nt,nt
COc1ccc(CCNC(=O)c2ccc(Cl)c(S(=O)(=O)N3CCCCCC3)c2)cc1,14µM*,nt,2.8µM*,nt,-86*,nt
CCCN1CCN(c2nnc(-n3cccc3C(=O)Nc3cc(Cl)ccc3C)s2)CC1,-3%,nt,nt,nt,0,5%[46.1 µM]
O=C(Nc1c2c(nn1-c1ccc(Cl)cc1)CS(=O)(=O)C2)c1cccc(F)c1,0%,nt,nt,nt,-21,8%[46.1 µM]
CSc1ccc(C(=O)C2CCCN(C(=O)c3cccnc3SC)C2)cc1 (centres undefined),-14%,0%,?,nt,-13,nt
N#Cc1nc(Nc2ccccc2)nc(NC2CCCC2)n1,nt,-11%,nt,nt,nt,nt
CCOC(=O)C(C)(C)N(Cc1ccc(C)cc1)S(=O)(=O)c1ccc(Cl)c([N+](=O)[O-])c1,25µM*,0%,?,?,-35,?
COc1ccc(-c2cc(C)cc3c2OC(CNC(=O)c2cc(C(C)C)on2)C3)nn1 (centres undefined),-3%,nt,nt,nt,nt,nt
O=C(c1cc(-c2ccncc2)nc2ccc(Br)cc12)N1CCN(c2ccccn2)CC1,?,1%,-3%,5.6µM*,41,?
Cc1cc(C(=O)Nc2nc(C)c(C(=O)N(C)C)s2)ccc1[N+](=O)[O-],-41%,-3%,16%,?,-36,10µM*
c1ccc(Nc2ncnc3ccc(-c4cccnc4)cc23)cc1,0%,-7%,nt,nt,nt,nt
CCCCCCc1cc2cc(-c3nnc(-c4ccccc4OC)o3)c(=O)oc2cc1O,?,6%,-7%,?,-74*,?
O=[N+]([O-])c1cc(Cl)ccc1N1CCN(c2ccccc2O)CC1,-25%,-6%,-12%,-21%[46.1 µM],?,9%
O=c1c(CCc2ccccc2)nc2cnc(Oc3cccc(Cl)c3)nc2n1C[C@H]1CCCO1,6%,0%,nt,nt,nt,nt
Cc1ccc(-c2nnc(Nc3ccc(Br)cc3)c3ccccc23)cc1S(=O)(=O)N1CCCCC1,-12%,nt,nt,nt,-15,?
CC(C)(C)OC(=O)N1CCCC1C(=O)NC1COC2CC(n3ccc(=O)[nH]c3=O)OC12 (centres undefined),nt,6%,nt,nt,nt,nt
CCN1C(C)=C(C(=O)OC)C(c2ccccc2)N2C(=O)[C@](O)(C(=O)OC)CC(C#N)=C12 (some centres undefined),nt,0%[12.9 µM],nt,nt,nt,nt
CC(=O)c1cccc(Nc2nn(-c3ccc(OC(F)(F)F)cc3)nc2C(C)=O)c1,-8%,nt,nt,?,-12,13%[46.1 µM]
O=C(c1ccccc1Br)N1CCCC(c2nc(-c3cccs3)no2)C1 (centres undefined),-5%,6%,?,nt,-89*,nt
